This is part of a sample that, as a whole, favours compounds with a hit. Of some 79,000 tested, about 15% had one in any assay. Unmarked numbers belong to inactive results. Activity calls are given as the source filed them. Rule as the data show it: active = growth inhibition above about 70%; inactive = the rest.
Columns and labels:
[1] = NCI Yeast Anticancer Drug Screen. Data for the rad50 strain (AID 155);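 also: 0% = growth of vehicle-only cultures of the same strain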; conditions: S. cerevisiae rad50 strain growth inhibition, hits give high values
Outline: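 Vehicle-treated cultures provide the reference for the growth inhibition reported for compound-exposed, repair-deficient yeast.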

[2] = NCI Yeast Anticancer Drug Screen. Data for the mec2-1 strain (AID 157); conditions: S. cerevisiae mec2-1 strain, hits give high values
Outline: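 Compounds were applied to mec2-1 yeast cells. Their growth was then compared with that of vehicle-treated cultures to give growth inhibition.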

[3] = NCI Yeast Anticancer Drug Screen. Data for the sgs1 mgt1 strain (AID 161);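 also: 0% = growth of cultures given vehicle only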; conditions: S. cerevisiae sgs1 mgt1 strain, hits give high values
Outline: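 This yeast growth screen uses a strain with defined DNA-repair lesions; compound-treated growth is compared with vehicle-treated growth.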

[4] = NCI Yeast Anticancer Drug Screen. Data for the cln2 rad14 strain (AID 165);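 also: 0% = growth equal to vehicle treated cultures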; conditions: S. cerevisiae cln2 rad14 strain, hits give high values
Outline: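 Strain: cln2 rad14 yeast, altered in cell cycle control and DNA damage repair. Read-out: growth inhibition vs vehicle.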

[5] = NCI Yeast Anticancer Drug Screen. Data for the bub3 strain (AID 167); conditions: S. cerevisiae bub3 mutant strain, hits give high values
Outline: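 Mutant yeast screening strain plus compound; vehicle-treated cultures serve as the 0% inhibition reference.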

[6] = NCI Yeast Anticancer Drug Screen. Data for the mlh1 rad18 strain (AID 175); conditions: S. cerevisiae mlh1 rad18 strain growth inhibition, hits give high values
Outline: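 A repair-deficient yeast strain is exposed to test compound, and growth is scored relative to vehicle-treated controls.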

[7] = at 5.0 µM (retest, dose inferred, filed as 0.5)
[8] = at 50.0 µM (retest, dose inferred, filed as 5.0)

For `CCC[CH2][Sn]1([CH2]CCC)[O]C(=O)c2cccnc2[O]1`, the growth inhibition [1, 7] was 34%, the growth inhibition [1, 8] was 94% (active) and the growth inhibition ([1]; at 50.0 µM) was 85.3% (active). The growth inhibition [2, 7] was 31%, the growth inhibition [2, 8] was 97% (active) and the growth inhibition ([2]; at 50.0 µM) was 85.5% (active). The growth inhibition [3, 7] was 42%, the growth inhibition [3, 8] was 97% (active) and the growth inhibition ([3]; at 50.0 µM) was 85.3% (active). For the same compound, the growth inhibition [4, 7] was 22%, the growth inhibition [4, 8] was 93% (active) and the growth inhibition ([4]; at 50.0 µM) was 78.4% (active). For the same compound, the growth inhibition [5, 7] was 47%, the growth inhibition [5, 8] was 97% (active) and the growth inhibition ([5]; at 50.0 µM) was 87.7% (active). The growth inhibition [6, 7] was 51%, the growth inhibition [6, 8] was 97% (active) and the growth inhibition ([6]; at 50.0 µM) was 84.5% (active).

With `CC(=O)C1C2c3ccccc3C(c3ccccc32)C1C` (configuration not stated) the growth inhibition [1, 7] was 3%, the growth inhibition [1, 8] was 55% and the growth inhibition ([1]; at 50.0 µM) was 77.6% (active). For the same compound, the growth inhibition [2, 7] was -7%, the growth inhibition [2, 8] was 52% and the growth inhibition ([2]; at 50.0 µM) was 10.4%. It also gave a growth inhibition [3, 7] of -2%, a growth inhibition [3, 8] of 62% and a growth inhibition ([3]; at 50.0 µM) of 65%. For the same compound, the growth inhibition [4, 7] was -85%, the growth inhibition [4, 8] was 63% and the growth inhibition ([4]; at 50.0 µM) was 30.5%. For the same compound, the growth inhibition [5, 7] was -9%, the growth inhibition [5, 8] was 71% (active) and the growth inhibition ([5]; at 50.0 µM) was 45.1%. For the same compound, the growth inhibition [6, 7] was -1%, the growth inhibition [6, 8] was 53% and the growth inhibition ([6]; at 50.0 µM) was 69.5%.

For `CN(C)CC1CC2C3CC=C4CC(O)CCC4(C)C3CCC2(C)C1=O` (configuration not stated), the growth inhibition [1, 7] was -9%, the growth inhibition [1, 8] was 78% (active) and the growth inhibition ([1]; at 50.0 µM) was 88% (active). For the same compound, the growth inhibition [2, 7] was -1%, the growth inhibition [2, 8] was 85% (active) and the growth inhibition ([2]; at 50.0 µM) was 37.4%. The growth inhibition [3, 7] was -5%, the growth inhibition [3, 8] was 86% (active) and the growth inhibition ([3]; at 50.0 µM) was 92.2% (active). For the same compound, the growth inhibition [4, 7] was 4%, the growth inhibition [4, 8] was 64% and the growth inhibition ([4]; at 50.0 µM) was 29.1%. For the same compound, the growth inhibition [5, 7] was -23%, the growth inhibition [5, 8] was 90% (active) and the growth inhibition ([5]; at 50.0 µM) was 79% (active). The growth inhibition [6, 7] was -12%, the growth inhibition [6, 8] was 91% (active) and the growth inhibition ([6]; at 50.0 µM) was 92.5% (active).

For `O=[C-]CCCCCC[C-]=O.[C-]#[O+].[C-]#[O+].[C-]#[O+].[C-]#[O+].[Fe+6].[Fe+6].[c-]1[c-][c-][cH-][c-]1.[c-]1[c-][c-][cH-][c-]1`, the growth inhibition [1, 7] was 9%, the growth inhibition [1, 8] was 97% (active) and the growth inhibition ([1]; at 50.0 µM) was 97.9% (active). The growth inhibition [2, 7] was 13%, the growth inhibition [2, 8] was 97% (active) and the growth inhibition ([2]; at 50.0 µM) was 98.5% (active). For the same compound, the growth inhibition [3, 7] was 1%, the growth inhibition [3, 8] was 98% (active) and the growth inhibition ([3]; at 50.0 µM) was 96.8% (active). For the same compound, the growth inhibition [4, 7] was 1%, the growth inhibition [4, 8] was 97% (active) and the growth inhibition ([4]; at 50.0 µM) was 97.8% (active). For the same compound, the growth inhibition [5, 7] was -4%, the growth inhibition [5, 8] was 97% (active) and the growth inhibition ([5]; at 50.0 µM) was 99% (active). For the same compound, the growth inhibition [6, 7] was 5%, the growth inhibition [6, 8] was 98% (active) and the growth inhibition ([6]; at 50.0 µM) was 93.1% (active).

Compound `CN(C)CCCNc1ccnc2c(COC(=O)N(CCCl)CCCl)ccc([N+](=O)[O-])c12` has a growth inhibition [1, 7] of 15%, a growth inhibition [1, 8] of 33% and a growth inhibition ([1]; at 50.0 µM) of 52.5%. The growth inhibition [2, 7] was 23%, the growth inhibition [2, 8] was 41% and the growth inhibition ([2]; at 50.0 µM) was 53.7%. The growth inhibition [3, 7] was 34%, the growth inhibition [3, 8] was 75% (active) and the growth inhibition ([3]; at 50.0 µM) was 74.2% (active). For the same compound, the growth inhibition [4, 7] was 22%, the growth inhibition [4, 8] was 63% and the growth inhibition ([4]; at 50.0 µM) was 43.6%. For the same compound, the growth inhibition [5, 7] was 10%, the growth inhibition [5, 8] was 42% and the growth inhibition ([5]; at 50.0 µM) was 38.1%. The growth inhibition [6, 7] was 22%, the growth inhibition [6, 8] was 82% (active) and the growth inhibition ([6]; at 50.0 µM) was 84.7% (active).

For `Cc1cc([N+](=O)[O-])c(O)c([N+](=O)[O-])c1C`, the growth inhibition [1, 7] was 2%, the growth inhibition [1, 8] was 71% (active) and the growth inhibition ([1]; at 50.0 µM) was 67.5%. It also gave a growth inhibition [2, 7] of 12%, a growth inhibition [2, 8] of 47% and a growth inhibition ([2]; at 50.0 µM) of 26.6%. For the same compound, the growth inhibition [3, 7] was 3%, the growth inhibition [3, 8] was 70% (active) and the growth inhibition ([3]; at 50.0 µM) was 62.5%. The growth inhibition [4, 7] was -42%, the growth inhibition [4, 8] was 34% and the growth inhibition ([4]; at 50.0 µM) was 45.4%. For the same compound, the growth inhibition [5, 7] was 11%, the growth inhibition [5, 8] was 58% and the growth inhibition ([5]; at 50.0 µM) was 63.2%. The growth inhibition [6, 7] was -7%, the growth inhibition [6, 8] was 90% (active) and the growth inhibition ([6]; at 50.0 µM) was 54.1%.

In the case of `O=C(COc1ccc(Cl)c(Cl)c1)N(Cc1ccccc1)Cc1ccc[n+](Cc2ccc(S(=O)(=O)F)cc2)c1`, the growth inhibition [1, 7] is reported as 4%, the growth inhibition [1, 8] is reported as 99% (active) and the growth inhibition ([1]; at 50.0 µM) is reported as 43.5%. The growth inhibition [2, 7] was -59%, the growth inhibition [2, 8] was 100% (active) and the growth inhibition ([2]; at 50.0 µM) was 51.9%. The growth inhibition [3, 7] was 1%, the growth inhibition [3, 8] was 100% (active) and the growth inhibition ([3]; at 50.0 µM) was 53.6%. The growth inhibition [4, 7] was 5%, the growth inhibition [4, 8] was 98% (active) and the growth inhibition ([4]; at 50.0 µM) was 56.9%. For the same compound, the growth inhibition [5, 7] was 3%, the growth inhibition [5, 8] was 99% (active) and the growth inhibition ([5]; at 50.0 µM) was 52.5%. For the same compound, the growth inhibition [6, 7] was 4%, the growth inhibition [6, 8] was 99% (active) and the growth inhibition ([6]; at 50.0 µM) was 59.4%.

With `Cc1ccc2c(c1)SP(=S)(c1ccccc1)N2` (configuration not stated) the growth inhibition [1, 7] was 6%, the growth inhibition [1, 8] was 99% (active) and the growth inhibition ([1]; at 50.0 µM) was 99.2% (active). The growth inhibition [2, 7] was 4%, the growth inhibition [2, 8] was 99% (active) and the growth inhibition ([2]; at 50.0 µM) was 99.5% (active). The growth inhibition [3, 7] was 8%, the growth inhibition [3, 8] was 97% (active) and the growth inhibition ([3]; at 50.0 µM) was 99.3% (active). The growth inhibition [4, 7] was 15%, the growth inhibition [4, 8] was 97% (active) and the growth inhibition ([4]; at 50.0 µM) was 54.4%. The growth inhibition [5, 7] was 0%, the growth inhibition [5, 8] was 99% (active) and the growth inhibition ([5]; at 50.0 µM) was 98.8% (active). For the same compound, the growth inhibition [6, 7] was 3%, the growth inhibition [6, 8] was 99% (active) and the growth inhibition ([6]; at 50.0 µM) was 98% (active).

For `CC(C)C1(NC(=O)C2C=C3c4cccc5[nH]cc(c45)CC3N(C)C2)OC2(O)C3CCCN3C(=O)C(Cc3ccccc3)N2C1=O` (configuration not stated) (tested in a mixture with another compound), the growth inhibition [1, 7] was 22%, the growth inhibition [1, 8] was 97% (active) and the growth inhibition ([1]; at 50.0 µM) was 98.2% (active). For the same compound, the growth inhibition [2, 7] was 4%, the growth inhibition [2, 8] was 99% (active) and the growth inhibition ([2]; at 50.0 µM) was 98.6% (active). For the same compound, the growth inhibition [3, 7] was 4%, the growth inhibition [3, 8] was 96% (active) and the growth inhibition ([3]; at 50.0 µM) was 98.7% (active). For the same compound, the growth inhibition [4, 7] was 6%, the growth inhibition [4, 8] was 98% (active) and the growth inhibition ([4]; at 50.0 µM) was 96.8% (active). The growth inhibition [5, 7] was 7%, the growth inhibition [5, 8] was 98% (active) and the growth inhibition ([5]; at 50.0 µM) was 97.5% (active). For the same compound, the growth inhibition [6, 7] was 6%, the growth inhibition [6, 8] was 98% (active) and the growth inhibition ([6]; at 50.0 µM) was 96.8% (active).
